# In PubChem BioAssay (NCI):
# The panel holds about 83,000 compounds, 20% with a hit somewhere; the sample as a whole holds those more often.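 The test compound was applied at a single concentration to cells in 96-well plates for 48 hours, and percent growth was recorded.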 Values without a mark were called inactive. Calls of active or inactive are those of the source. How the source made its calls: active means growth percent below 10; inactive means the rest.
# Test system: SK-MEL-2 melanoma
# Test: NCI-60 one-dose screen, 48 h (100 = growth as untreated, 0 = no growth, -100 = all killed)
# Settings: 10 µM unless noted
row,Compound,growth
1,Nc1cc(N)c(S(=O)(=O)O)cc1N=Nc1cc([N+](=O)[O-])ccc1O,98.1%
2,CC1CCN(CCCCCOc2ccc3oc4ccccc4c(=O)c3c2)CC1,102%
3,CCOC(=O)C1=C(C)n2nc(CC#N)c(C#N)c2NC1c1ccc(Cl)cc1 (centres undefined),105%
4,Cc1cccc(C)c1NCc1nnc(-c2ccco2)o1,100%
5,COC(=O)/C=C1\SC(=Nc2cccc(Cl)c2)N(CCc2c[nH]c3ccccc23)C1=O,40.6%
6,COc1ccc(C(C)c2cc(OC)c(OC)c(OC)c2)cc1 (centres undefined),33.6%
7,CCO/C=N/S(=O)(=O)c1cc2c(cc1Cl)NC=NS2(=O)=O,105%
8,COc1ccc([C@H]2[C@@H](F)C(=O)N2c2cc(OC)c(OC)c(OC)c2)cc1F,58.8%
9,O=C(CN1N=C(c2ccc(F)cc2)CCC1=O)Nc1nccs1,101%
10,Nc1cc(N)nc(SCC(=O)O)n1,99.7%
11,CCOC(=O)NCCc1nc2c([nH]1)c(=O)n(C)c(=O)n2C,101%
12,CC1(c2ccccc2Cl)NC(=O)NC1=O (centres undefined),95.6%
13,C=C1C(=O)O[C@H]2[C@H]1CC/C(COC(=O)n1ccnc1)=C\CC[C@@]1(C)O[C@@H]21,89.4%
14,COc1ccccc1-c1ccc2nc(NC(=O)Nc3cc(C(F)(F)F)cc(C(F)(F)F)c3)sc2c1,-14.1% (active)
15,O=C1NC(SCc2ccc(F)cc2)=N/C1=C/c1cccc(OCc2ccc(Cl)cc2)c1,99.4%
16,O=C(CCc1nnc2sc(OCc3ccccc3)nn12)c1nc2ccc([N+](=O)[O-])cc2[nH]1,95.6%
17,Nc1c(C(=O)Nc2ccccn2)sc2nc3c(cc12)CCCC3,35.1%
18,Cc1nnc(/N=C2\NC(=O)/C(=C/c3ccsc3)S2)s1,95.5%
19,Cc1cc(Nc2nc(SCc3ccc(C(=O)Nc4ccc(F)cc4N)cc3)nn3cccc23)n[nH]1,18.2%
20,Oc1c(CCl)cc(Cl)cc1Cc1cc(Cl)cc(Cc2cc(Cl)cc(CCl)c2O)c1O,-16.6% (active)
21,COc1ccc(C2N(c3cc(OC)c(OC)c(OC)c3)C(=O)C2(F)F)cc1F (centres undefined),84.6%
22,COc1cc2c(cc1OC)C(Sc1ccc(Cl)cc1)c1c(nc(N)c(C#N)c1N)O2 (centres undefined),-21.1% (active)

# Test system: EKVX NSCLC
# Test: as above
# Settings: 10 µM unless noted
row,Compound,growth
1,COc1ccc2c(c1)OC13Oc4cc(OC)ccc4C=C1CCCCC3=C2,88.8%
2,C/C(=N/Nc1nc2ccccc2n1C)c1ccccn1,6.63% (active)
3,Cc1nc2sc(C(=O)Nc3cccc4ccccc34)c(N)c2cc1C(C)O (centres undefined),36.7%
4,N#Cc1c(-c2ccc(F)cc2)c(C#N)c2c(C#N)c(N)nn2c1N,96.8%
5,CCOc1ccc(C2N(c3cc(OC)c(OC)c(OC)c3)C(=O)C2(F)F)cc1 (centres undefined),75.3%
6,CCOc1ccccc1C(=O)/C=C/c1cc2ccccc2[nH]c1=O,-1.6% (active)
7,Cc1ccc(C2=N[C@H]3CCC[C@@H]3N(c3ccccc3)C(C(Cl)Cl)=N2)cc1,98.4%
8,COc1cc(/C=C/CO)cc(OC)c1O[C@@H]1O[C@H](CO)[C@@H](O)[C@H](O)[C@H]1O,95%
9,COc1ccc(C(=S)c2cc(OC)c(OC)c(OC)c2)cc1OC(=O)CCl,71.8%
10,O=C1CCC23OC(c4ccccc4N12)C(O)C(O)C3O (centres undefined),107%
11,COc1cc(/C=C/C(=O)c2cccs2)ccc1OCc1ccc(Cl)nc1,94.8%
12,O=c1c2ccccc2oc2ccc(OCCCCCN3CCCCCC3)cc12,90.4%
13,C=C1C(=O)O[C@H]2[C@H]1CC/C(COC(=O)NCC(=O)Nc1ccc(OC)c(C(N)=O)c1O)=C\CC[C@@]1(C)O[C@@H]21,85.1%
14,COc1ccc(-c2[nH]c3ccccc3c2C=C(C#N)C#N)cc1,12.4%
15,COC(=O)/C=C/c1cc(OC(C)=O)c2c(c1)C(C(=O)OC)C(c1ccc(OC(C)=O)c(OC(C)=O)c1)O2 (centres undefined),44.4%
16,Nc1cc(N)c(S(=O)(=O)O)cc1N=Nc1cc([N+](=O)[O-])ccc1O,103%
17,CC1CCN(CCCCCOc2ccc3oc4ccccc4c(=O)c3c2)CC1,89%
18,CCOC(=O)C1=C(C)n2nc(CC#N)c(C#N)c2NC1c1ccc(Cl)cc1 (centres undefined),89%
19,Cc1cccc(C)c1NCc1nnc(-c2ccco2)o1,81.5%

row,Compound,growth
1,COC(=O)/C=C1\SC(=Nc2cccc(Cl)c2)N(CCc2c[nH]c3ccccc23)C1=O,71.9%
2,COc1ccc(C(C)c2cc(OC)c(OC)c(OC)c2)cc1 (centres undefined),35.8%
3,CCO/C=N/S(=O)(=O)c1cc2c(cc1Cl)NC=NS2(=O)=O,103%
4,COc1ccc([C@H]2[C@@H](F)C(=O)N2c2cc(OC)c(OC)c(OC)c2)cc1F,72.2%
5,O=C(CN1N=C(c2ccc(F)cc2)CCC1=O)Nc1nccs1,98.3%
6,Nc1cc(N)nc(SCC(=O)O)n1,106%
7,CCOC(=O)NCCc1nc2c([nH]1)c(=O)n(C)c(=O)n2C,99.7%
8,CC1(c2ccccc2Cl)NC(=O)NC1=O (centres undefined),105%
9,C=C1C(=O)O[C@H]2[C@H]1CC/C(COC(=O)n1ccnc1)=C\CC[C@@]1(C)O[C@@H]21,80.9%
10,COc1ccccc1-c1ccc2nc(NC(=O)Nc3cc(C(F)(F)F)cc(C(F)(F)F)c3)sc2c1,10.7%
11,O=C1NC(SCc2ccc(F)cc2)=N/C1=C/c1cccc(OCc2ccc(Cl)cc2)c1,66.3%
12,O=C(CCc1nnc2sc(OCc3ccccc3)nn12)c1nc2ccc([N+](=O)[O-])cc2[nH]1,89.3%
13,Nc1c(C(=O)Nc2ccccn2)sc2nc3c(cc12)CCCC3,55.2%
14,Cc1nnc(/N=C2\NC(=O)/C(=C/c3ccsc3)S2)s1,93.6%
15,Cc1cc(Nc2nc(SCc3ccc(C(=O)Nc4ccc(F)cc4N)cc3)nn3cccc23)n[nH]1,31%
16,Oc1c(CCl)cc(Cl)cc1Cc1cc(Cl)cc(Cc2cc(Cl)cc(CCl)c2O)c1O,21%
17,COc1ccc(C2N(c3cc(OC)c(OC)c(OC)c3)C(=O)C2(F)F)cc1F (centres undefined),77.7%
18,COc1cc2c(cc1OC)C(Sc1ccc(Cl)cc1)c1c(nc(N)c(C#N)c1N)O2 (centres undefined),1.68% (active)
